This note sets out measurements from PubChem BioAssay.

Assay [1] in a line: inhibitors of TNFa-induced NFkB p65 translocation, primary screen, imaging, HUVEC, MLSMR starter and 10KST1 sets (AID 438;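 active means inhibition above 20% together with a positive visual image hit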;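 further: compound added about 3h40 before a 20 min TNFalpha stimulation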;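 on inhibition: signal is the nuclear over cytoplasmic p65 intensity ratio per well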). The settings on record: HUVEC TNFa-induced p65 nuclear translocation; cell count: measured here: nuclei count (cytotoxicity indicator), at 2.08 µM; inhibition: at 2 µM, stronger effect = higher value, 0% TNFa-plus-vehicle, 100% no-TNFa wells.
A short description of assay [2]: reduction of polyQ htt aggregates in cells – imaging, exon1htt(103Q)mCFP cells, high-content imaging, primary screen (AID 483;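 active means visual image review flags a hit and inhibition of aggregation exceeds 20%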;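 further: compound exposure lasted 3 days before fixation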;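 on nuclei count: percent of the per-plate median nuclei count of sample wells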). The settings on record: exon1htt(103Q)mCFP cell line, aggregate imaging, at 2 µM; inhibition of aggregation: stronger effect = higher value; nuclei count: measured here: cell count, toxicity.
A short description of assay [3]: endothelial E-selectin expression blockers – imaging, HUVEC, immunofluorescence, MLSMR starter and 10KST1 sets, primary screen (AID 487;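 active means visually confirmed hit in the image check and inhibition above 20%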;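 on inhibition: signal is fraction of cell area covered by stained E-selectin grains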;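 on nuclei count: 100% = median nuclei count of all wells on the same plate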). Particulars: HUVEC TNFalpha-induced E-selectin immunofluorescence imaging, at 2 µM; inhibition: stronger effect = higher value; nuclei count: measured here: cell number, toxicity.
A short description of assay [4]: Primary imaging screen for DUSP6 inhibitors that restore phospho-Erk in transfected HeLa cells, chemical complementation (AID 609;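 active means compounds giving at least 50% inhibition in the cell-based MKP-3 phosphatase rescue imaging test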;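 on inhibition: phospho-Erk level distribution per well compared with pooled transfected vehicle control wells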). The settings on record: HeLa MKP-3 transfected, phospho-Erk imaging KS statistic, at 10 µM, cells stimulated with TPA for 15 min.
Assay [5] concerns the target Dual specificity protein phosphatase 6 (Homo sapiens) (UniProt Q16828). Described as above. Particulars: HeLa MKP-3 transfected, phospho-Erk imaging KS statistic; at 10 µM; stronger effect = higher value; cells stimulated with TPA for 15 min.
In assay [6] the target is Voltage-gated potassium channel subunit beta-2 (Rattus norvegicus) (UniProt P62483). The assay is described as follows: inhibitors of rat Kvbeta2 reductase activity – biochemical, NADPH fluorescence, primary screen (AID 622;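 active means fluorescence slope higher than the sample average by over 3 SD, cut at about -0.22 in these data, passing the limit was not always enough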;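 further: slope of raw intensity against log time taken from 70 to 1610 s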). Particulars: recombinant KvBeta, 4-cyanobenzaldehyde reduction, at 10 µM, stronger effect = higher value.
Assay [7] has the same target. Kind of assay: enhancers of rat Kvbeta2 NADPH turnover – biochemical, NADPH fluorescence, primary screen (AID 623;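 active means NADPH fluorescence slope more negative than the mean of all samples by about 3 SD, 99.7% confidence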;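 further: fluorescence intensity change per second fitted from 20 to 320 s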). Particulars: Recombinant KvBeta, NADPH fluorescence decrease slope, 10 min; at 10 µM; stronger effect = lower value.
Assay [8] concerns the target Alpha-2C adrenergic receptor (Homo sapiens) (UniProt P18825). The assay is described as follows: compounds altering alpha2C-coupled GIRK flux – cell-based, HEK293 alpha2C/GIRK1/2, thallium flux, primary screen (AID 624;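 active means fluorescence slope after compound addition differing from the mean of all screened samples at 99.7% confidence, in either direction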;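 further: slope of fluorescence ratio to pre-addition baseline per second over 15 to 24 s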). The settings on record: thallium flux BTC fluorescence, at 10 µM, actives lie on both sides.
Assay [9] in a line: inhibitors of larval lipid processing in zebrafish, primary screen, whole organism, PED6 fluorescence, gall bladder and intestine (AID 686;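 active means a full or partial loss of lipid-probe fluorescence in the fish gall bladder, intestine or both, judged by eye; inactive means no fluorescence loss, or compound toxic to the fish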;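 further: larvae 5 to 7 days old with five fish per well; signal comes from phospholipase A2 cleavage of quenched PED6 carried via bile; overnight exposure to compound and PED6 before scoring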). Particulars: Zebrafish larvae PED6 lipid processing, fluorescence scoring; screened at 20 µM (by protocol).
A short description of assay [10]: loss of swimming-algae plug formation – whole organism, Chlamydomonas reinhardtii, WT vs cilia-less mutant, absorbance, 96-well, primary screen (AID 463189).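 Further: 0% = wild type cc124 cells in DMSO and 100% = ciliumless bld1 mutant cells.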 The settings on record: Chlamydomonas reinhardtii gravitaxis, OD600 absorbance, 2 days; at 10 µM; stronger effect = higher value.
The nature of assay [11]: blockers of RIG-like receptor reporter activation – cell-based, Sendai virus stimulus, luciferase, 10K MLSCN set, TLR/RLR signaling modifier project, primary screen (AID 602276;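 active means inhibition at or above 50% at 10 µM; inactive means inhibition below 50%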;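 further: firefly luciferase from ISG56 promoter only with Renilla not read in this screen; 0% = Sendai virus plus DMSO and 100% = medium plus DMSO without virus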). Particulars: HEK293 RL24 IRF3 luciferase reporter, at 10 µM, stronger effect = higher value.
A short description of assay [12]: TLR3 IRF3 reporter activation blockers – cell-based, poly I:C stimulus, luciferase, 10K MLSCN set, primary screen (AID 602277;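 active means inhibition of the reporter signal at or above 50%; inactive means inhibition below 50%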). Particulars: HEK293-TLR3 RL24 IRF3 luciferase reporter, at 10 µM, stronger effect = higher value.
Where [13] appears, read: measured here: cell density z-score.
[14] abbreviates: measured here: nuclear c-Myc green intensity z-score.
[15] abbreviates: measured here: nuclear pErk red intensity z-score, stronger effect = higher value.

SMILES strings stand for the structures. “And” between values parts separate entries of the source, which are not always exact repeats. Equal values may be shown once. The source made the active and inactive calls.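 How the source made its calls, unless noted: active means inhibition at or above 50% relative to wild type and mutant plate controls; inactive means inhibition below 50%.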

Chain of Voltage-gated potassium channel subunit beta-2 (Rattus norvegicus) (P62483 whole entry, looked up): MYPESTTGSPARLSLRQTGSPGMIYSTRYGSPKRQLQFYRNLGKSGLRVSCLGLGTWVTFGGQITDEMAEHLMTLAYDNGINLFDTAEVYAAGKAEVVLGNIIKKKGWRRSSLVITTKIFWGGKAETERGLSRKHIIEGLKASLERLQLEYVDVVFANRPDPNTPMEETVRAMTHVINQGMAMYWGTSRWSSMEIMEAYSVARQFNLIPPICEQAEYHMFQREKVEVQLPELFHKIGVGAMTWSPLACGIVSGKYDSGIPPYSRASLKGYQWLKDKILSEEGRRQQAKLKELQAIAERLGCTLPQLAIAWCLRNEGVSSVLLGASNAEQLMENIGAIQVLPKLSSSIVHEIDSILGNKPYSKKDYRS
Chain of Dual specificity protein phosphatase 6 (Homo sapiens) (Q16828 whole entry, looked up): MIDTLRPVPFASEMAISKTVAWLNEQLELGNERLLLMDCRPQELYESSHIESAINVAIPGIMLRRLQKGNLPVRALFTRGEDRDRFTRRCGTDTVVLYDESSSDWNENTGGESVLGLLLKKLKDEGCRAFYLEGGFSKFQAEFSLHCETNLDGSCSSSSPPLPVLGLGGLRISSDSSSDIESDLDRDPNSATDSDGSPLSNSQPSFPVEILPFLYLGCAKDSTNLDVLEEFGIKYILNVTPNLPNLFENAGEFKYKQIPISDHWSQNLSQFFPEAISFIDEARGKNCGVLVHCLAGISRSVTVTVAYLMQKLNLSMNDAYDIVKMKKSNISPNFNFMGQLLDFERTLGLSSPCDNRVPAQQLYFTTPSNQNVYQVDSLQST
Chain of Alpha-2C adrenergic receptor (Homo sapiens) (P18825 whole entry, looked up): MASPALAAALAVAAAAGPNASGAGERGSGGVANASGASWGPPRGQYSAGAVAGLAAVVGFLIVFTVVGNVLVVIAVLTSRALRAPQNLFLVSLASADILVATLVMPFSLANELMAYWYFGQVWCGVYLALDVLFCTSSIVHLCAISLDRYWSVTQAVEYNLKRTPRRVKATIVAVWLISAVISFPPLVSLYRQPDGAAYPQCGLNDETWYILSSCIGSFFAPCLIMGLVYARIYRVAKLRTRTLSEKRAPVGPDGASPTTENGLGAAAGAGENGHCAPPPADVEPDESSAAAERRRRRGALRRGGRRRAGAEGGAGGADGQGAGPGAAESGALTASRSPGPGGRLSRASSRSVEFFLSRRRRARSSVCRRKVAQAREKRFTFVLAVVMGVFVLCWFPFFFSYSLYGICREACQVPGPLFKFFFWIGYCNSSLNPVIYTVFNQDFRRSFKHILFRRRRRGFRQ

For `CC(C)[N+](C)(CCOC(=O)C1c2ccccc2Oc2ccccc21)C(C)C`, the cell count in assay [1] was found to be 683. The inhibition was -4.8% (inactive) in assay [1]; -133% (inactive) in [3]; -2.46% (inactive) in assay [5]; 0.683% (inactive) and 0.468% (inactive) in assay [10]; 20.3% (inactive) in [11]; 39.4% (inactive) in assay [12]. Moreover, the inhibition of aggregation in assay [2] is -28.8% (inactive). Besides, the nuclei count in assay [2] was found to be 115%; in assay [3], 138%. Besides, the figures for the z-score in assay [4] (setting [13]), in [4] (setting [14]) and in assay [4] (setting [15]) were -0.466, -0.573 and 0.578, respectively. In assay [6], the fluorescence slope is -0.487 (inactive). Also, the NADPH fluorescence slope in assay [7] was 2.5e-06 (inactive). Besides, in assay [8], the slope is 0.00524 (inactive). In addition, the compound was classed as inactive in assay [9].
As for `Cc1onc(-c2ccccc2)c1C(=O)N[C@@H]1C(=O)N2[C@@H]1SC(C)(C)[C@@H]2C(=O)O`, the cell count in [1] was 638. Besides, the inhibition in assay [1] is -3.4% (inactive); in assay [3], -91.9% (inactive); in [5] it was 25.1% (inactive); in [10], -11.8% (inactive); in assay [11], -2.42% (inactive); in [12] it was 27.7% (inactive). The inhibition of aggregation in assay [2] was -5% (inactive). Also, the nuclei count is 102% in [2] and 126% in assay [3]. In addition, the results for the z-score in assay [4] (setting [13]), in assay [4] (setting [14]) and in assay [4] (setting [15]) were -0.0512, -0.454 and 0.656, respectively. In addition, the fluorescence slope in assay [6] is -0.532 (inactive). Further, in assay [7], the NADPH fluorescence slope is -4.6e-05 (inactive). Further, the slope in assay [8] was 0.00473 (inactive). The compound was classed as inactive in assay [9].
Regarding `C=CCc1ccccc1OCC(O)CNC(C)C` (configuration not stated), the cell count in assay [1] was determined as 628. For the same compound, the inhibition in assay [1] was -8.8% (inactive); in [3] it was -120% (inactive); in [5] it was 7.39% (inactive); in assay [10] it was -2.53% (inactive) and -4.71% (inactive); in assay [11], 11.2% (inactive); in assay [12] it was 34.8% (inactive). In [2], the inhibition of aggregation was -10% (inactive). For the same compound, the nuclei count turned out to be 89.9% in [2] and 131% in assay [3]. Besides, the z-score in assay [4] (setting [13]) is 1.42; in assay [4] (setting [14]), 0.365; in assay [4] (setting [15]), -0.961. Also, in assay [6], the fluorescence slope was -0.466 (inactive). In addition, the NADPH fluorescence slope in [7] was -2.4e-05 (inactive). Moreover, the slope in assay [8] was 0.00435 (inactive). Moreover, the compound was classed as inactive in assay [9].
Regarding `C[C@@H]1C[C@H]2[C@@H]3CCC4=CC(=O)C=C[C@]4(C)[C@@]3(F)[C@@H](O)C[C@]2(C)[C@H]1C(=O)CO`, in assay [1], the cell count came to 647. In addition, the inhibition was -8.8% (inactive) in [1]; -68% (inactive) in assay [3]; 31.1% (inactive) in [5]; 4.88% (inactive) in [10]; -17.5% (inactive) in assay [11]; -9.26% (inactive) in [12]. Moreover, the inhibition of aggregation in assay [2] was 0% (inactive). The nuclei count is 59.5% in assay [2] and 134% in assay [3]. Also, the figures for the z-score in assay [4] (setting [13]), in assay [4] (setting [14]) and in [4] (setting [15]) were 1.14, 0.339 and -1.14, respectively. Moreover, in assay [6], the fluorescence slope is -0.536 (inactive). Besides, the NADPH fluorescence slope in [7] is -9.8e-05 (inactive). The slope in assay [8] was 0.00544 (inactive). The result in assay [9] was inactive.
Turning to `CN1CCC(=C2c3ccccc3C=Cc3ccccc32)CC1`, the cell count in assay [1] amounted to 599. For the same compound, the inhibition in assay [1] was -6% (inactive); in [3] it was -80% (inactive); in assay [5] it was 9.37% (inactive); in [10], 12% (inactive) and 38.6% (inactive); in assay [11], 18.4% (inactive); in assay [12], 46.7% (inactive). Moreover, the inhibition of aggregation in [2] is -5.2% (inactive). The nuclei count in [2] was determined as 104%; in assay [3] it was 131%. For the same compound, the z-score in [4] (setting [13]) was 0.654; in assay [4] (setting [14]) it was 1.45; in assay [4] (setting [15]), -1.1. Besides, the fluorescence slope in assay [6] is -0.438 (inactive). In addition, the NADPH fluorescence slope in assay [7] is -6.6e-05 (inactive). The slope in [8] was 0.00408 (inactive). Also, the outcome in assay [9] was “inactive; toxic”.
Consider `O=C1N[C@@H](Cc2cnc[nH]2)C(=O)N2CCC[C@@H]12`, for which the cell count in [1] came out at 563. The inhibition is -1.5% (inactive) in assay [1]; -32% (inactive) in assay [3]; -0.493% (inactive) in assay [5]; 10.3% (inactive) in assay [10]; 16.7% (inactive) in [11]; 33.3% (inactive) in [12]. Also, the inhibition of aggregation in assay [2] was 17.2% (inactive). Besides, the results for the nuclei count in assay [2] and in [3] were 95.1% and 119%, respectively. Also, the z-score in [4] (setting [13]) is -1.25; in assay [4] (setting [14]), 0.0399; in assay [4] (setting [15]), -0.395. Moreover, the fluorescence slope in assay [6] is -0.516 (inactive). For the same compound, in [7], the NADPH fluorescence slope was -4.6e-05 (inactive). Moreover, the slope in assay [8] was 0.0041 (inactive). Also, the call in assay [9] was inactive.
